The list is not random: actives were taken first. Their share in the collection is about 3.6%.
GALK inh: inhibitors of human galactokinase (GALK); 44,000 tested, under 10 active; recombinant GALK, Kinase-Glo ATP luminescence, 1 h; Potency, µM (doses to about 57.5 µM), for inactives: at the top dose activity, negative = inhibition, usual class: inhibitors; AID 1347072;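 also: plate controls were full GALK reaction for no effect and reaction lacking GALK for full effect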
Target sequence (P51570 whole entry, looked up): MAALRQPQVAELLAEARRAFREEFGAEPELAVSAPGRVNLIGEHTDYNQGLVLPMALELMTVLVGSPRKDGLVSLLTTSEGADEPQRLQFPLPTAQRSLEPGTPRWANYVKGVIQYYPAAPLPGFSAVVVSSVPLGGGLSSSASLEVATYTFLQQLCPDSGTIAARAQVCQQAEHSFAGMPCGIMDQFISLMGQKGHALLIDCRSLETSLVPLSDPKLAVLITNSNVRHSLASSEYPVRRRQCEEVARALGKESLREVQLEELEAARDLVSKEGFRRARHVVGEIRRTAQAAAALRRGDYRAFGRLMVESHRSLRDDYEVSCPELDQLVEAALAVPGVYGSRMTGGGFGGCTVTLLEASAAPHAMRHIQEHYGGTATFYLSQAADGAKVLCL
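Human GALK (5 nM) was incubated with 35 uM ATP and 100 uM galactose in 20 mM HEPES pH 8.0 with MgCl2, NaCl, DTT and BSA for 1 h at room temperature. Remaining ATP was measured by Kinase-Glo Plus luminescence.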
GPR32 ag: GPR32 (DRV1) agonism, beta-arrestin recruitment. CHO-K1 GPR32 beta-arrestin PathHunter luminescence, 90 min; zero percent set by DMSO-only wells. AID 1346428. 48,000 tested, 2.5% active. activation, % at 76.9 µM. O75388;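 active = activation of at least 60% and not above a set upper limit, about 1 call in 100 departs from these limits; inconclusive = activation of 40% to 60%, or above that upper limit; inactive = activation under 40%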; also: 0% is about no effect
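Agonism was scored by beta-Gal fragment complementation (chemiluminescent read, 1 h detection at ambient temperature) reporting beta-arrestin binding to GPR32 in engineered CHO-K1 cells. Compound treatment lasted 90 min at 37 C, normalized to a DMSO basal control.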
NTMT1 inhibitor: inhibitors of human N-terminal methyltransferase NTMT1; NTMT1 MTase-Glo SAH luminescence, purified enzyme; Potency, µM (top dose mostly 114 µM), for inactives: at the highest dose activity change, negative = inhibition, most hits filed as inhibitors; 59,000 tested, 2.5% active; AID 1645870;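 also: potency is read from the fitted curve at half-maximal effect; plate controls were DMSO vehicle for no effect and no enzyme for full effect; nearly all actives have a fitted effect of over 65% in size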
B2AR arrestin ag: agonists recruiting beta-arrestin to human beta2-adrenergic receptor; 44,000 tested, under 10 active; HTLA Tango cells, beta-arrestin recruitment, luciferase luminescence, 18 h; Potency, µM (top dose mostly 46.1 µM), usual class: activators; P07550;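 also: potency is read from the fitted curve at half-maximal effect; 0% = DMSO and full agonism = EC100 isoproterenol or metaproterenol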
Target sequence (P07550 whole entry, looked up): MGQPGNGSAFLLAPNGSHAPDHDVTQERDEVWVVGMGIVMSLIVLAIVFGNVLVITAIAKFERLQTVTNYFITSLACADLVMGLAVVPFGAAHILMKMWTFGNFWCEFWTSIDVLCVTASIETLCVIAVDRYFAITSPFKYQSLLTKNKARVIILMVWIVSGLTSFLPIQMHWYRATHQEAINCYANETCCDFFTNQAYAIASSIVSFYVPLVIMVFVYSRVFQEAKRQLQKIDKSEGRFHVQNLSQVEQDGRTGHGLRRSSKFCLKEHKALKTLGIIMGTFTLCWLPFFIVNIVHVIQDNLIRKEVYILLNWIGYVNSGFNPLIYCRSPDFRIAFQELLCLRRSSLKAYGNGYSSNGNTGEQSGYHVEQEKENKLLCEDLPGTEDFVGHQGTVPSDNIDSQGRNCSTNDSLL
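Tango cell line, 1% FBS DMEM; cpd titration up to 46 microM; 18 hr, 37 degrees C, 5% CO2. Luciferin/ATP substrate mix added, 15 min RT, luminescence. %Activity, CRC fitting, curve-class categorization.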
GALC G270D up: galactocerebrosidase G270D activity enhancement, cell-based. P54803. 145M-Twi-hGALC-G270D cells (Twitcher mouse brain line with human GALC G270D), HMU-beta-Gal fluorescence, 48 h. Potency, µM (titrated, usually from 57.5 µM), hits mostly activators. 45,000 tested, 0.1% active. AID 1159614; also: potency is read from the fitted curve at half-maximal effect; 0% is about no effect; nearly all actives have a fitted effect of over 65% in size
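Brain-derived Twitcher mouse 145M-Twi cells stably expressing human GALC-G270D or wild-type GALC, treated live, then residual GALC activity read by fluorescence of HMU-b-Gal substrate (0.1 mM final) in citrate-phosphate buffer pH 5.2 with sodium taurocholate. Signal increase indicates enhancement.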
TSG101-PTAP inh: blocks PTAP binding to human TSG101, validation. Potency, µM (top dose mostly 115 µM), most hits filed as inhibitors. 44,000 tested, under 10 active. AID 1347069. Fluorescence polarization, FITC-PTAP peptide/Tsg101, 20 min. Q99816; also: potency is read from the fitted curve at half-maximal effect; 0% is about no effect
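Compounds pinned into 10 uM Tsg101 binding domain, then 50 nM FITC-PTAP peptide added in pH 7.5 HEPES buffer; FP read after 20 min, room temperature. Total S+P intensity flags fluorescent compounds; active cut-off <25 µM, efficacy <60%.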
The depositor's hits bear a star; i = inactive; ? = inconclusive; · = no result given; ! = not active in a repeat; [ ] = remark or other dose. Unless noted, calls follow the shape of the dose curve; as a rule, active = well fitted curve in the direction sought with a large enough effect; inconclusive = small, poorly fitted or top-dose-only effect, or another doubt; inactive = no such curve, though single readings can be large; an effect the other way counts as inactive or inconclusive.

SMILES | GALK inh | GPR32 ag | NTMT1 inhibitor | B2AR arrestin ag | GALC G270D up | TSG101-PTAP inh
CCCCCc1ccc(/C=C/[C@H](O)[C@@H](CO)NC)cc1 | · | · | 8.7% | · | · | ·
CCOc1ccc(NC(=O)NCCN2CCN(c3cc(Cl)ccc3C)CC2)cc1 | -5.6% | 73.0* | -6.6% | i | i | i
CCOc1ccc(S(=O)(=O)Nc2cc(Cl)ccc2OC)c2cccnc12 | 0.0% | 3.6 | -3.9% | i | i | i
O=C(CN1C=NS(=O)(=O)c2ccc(C(F)(F)F)cc21)Nc1cccc(C(F)(F)F)c1 | -1.9% | 98.7* | 9.7% | i | i | i
Cc1ccc(NS(=O)(=O)c2ccccc2C(=O)Nc2nc(-c3ccccc3)cs2)cc1 | · | · | 13.8% | · | · | ·
CC(=O)NCCNC(=O)CCCn1c(=O)[nH]c2ccsc2c1=O | 1.9% | -16.3 | 3.9% | i | i | i
O=C(Nc1ccc(Br)cc1)c1cccc(C(=O)Nc2ccc(Br)cc2)c1 | 0.0% | 71.1* | 7.9% | i | i | i
CCOc1ccc(C(=O)Oc2ccc(-c3nc4ccccc4[nH]3)cc2)cc1Cl | · | · | 5.4% | · | · | ·
COc1cc2ncnc(Nc3ccc(O)cc3)c2cc1OC | · | · | -11.1%[57.5 µM] | · | · | ·
CCOc1ccc(CCNc2ncnc3onc(C)c23)cc1OCC | 2.4% | 63.5* | 8.8% | i | i | i
Cc1ccc2[nH]c(CSc3nnc(NC(=O)COc4ccccc4)s3)cc(=O)c2c1 | -2.0% | 75.8* | -0.9% | i | i | i
COc1ccc(CNC(=O)c2cc(-c3cncc(Cl)c3)cnc2-c2ccccn2)nc1OC | · | · | 5.6% | · | · | ·
COc1ccc2nc(NC(=O)Nc3ccccc3)sc2c1 | · | 100.9* | ? | · | i | ·
Cc1nc(-c2ccc(S(=O)(=O)NCc3ccc(OC(C)C)cc3)cc2)co1 | 1.9% | ? | -0.2% | i | i | i
Cc1noc2ncnc(NCCc3ccccc3)c12 | -1.7% | ? | 11.4% | i | i | i
COc1cc(NC(C)CCCN)c2ncccc2c1 (stereo not drawn) | · | 9.5 | 39.8µM* | · | i | ·
CCOC(=O)N1CCC(n2c(=O)[nH]c3cc(Cl)ccc32)CC1 | · | 72.2* | 33.0%[57.5 µM] | · | i | ·
Cc1ccc(C(=O)CSc2nc(C)cc(C)c2C(=O)Nc2cccc(C)c2)cc1 | 1.1% | -25.8 | 50.1µM* | i | i | i
Cc1nnc(-c2cnn(C)c2N)n1CCCc1cccnc1 | · | · | 10.8% | · | · | ·
O=C(CSc1nc2ccncc2[nH]1)Nc1ccccc1C(F)(F)F | 1.8% | 9.0 | -0.1% | i | i | i
C/C=C/C(O)C1OC(=O)CC1Nc1ccc(C(=O)O)cc1 (stereo not drawn) | · | · | 8.5%[57.5 µM] | · | · | ·
Cc1ccccc1-n1c([C@H](C)Nc2nc(N)nc3nc[nH]c23)nc2cccc(C)c2c1=O | · | · | 12.6%[57.5 µM] | · | · | ·
Cc1cc(C)c(NS(=O)(=O)c2ccc3c(c2)NC(=O)CCS3)c(C)c1 | 0.8% | 83.2* | -4.8% | i | i | i
O=C(O)c1ccc2c(c1)C(=O)N([C@H](Cc1ccc([N+](=O)[O-])cc1)C(=O)O)C2=O | · | · | 1.8% | · | · | ·
CCN(CC)c1ccc(NC(=O)C2CCN(c3nnc(-n4cccc4)s3)CC2)c(C)c1 | -7.0% | 60.4* | 3.3% | i | i | i
SMILES | GALK inh | GPR32 ag | NTMT1 inhibitor | B2AR arrestin ag | GALC G270D up | TSG101-PTAP inh
CCC(=O)NC(c1ccco1)c1cc([N+](=O)[O-])c2cccnc2c1O (stereo not drawn) | · | · | 19.7% | · | · | ·
CC1=C(C(=O)OC2CCCC2)C(c2cccc(Cl)c2Cl)CC(=O)N1 (stereo not drawn) | -6.1% | 83.1* | 9.6% | i | i | i
O=C1CC2(CCCC2)[C@H](O)C(=O)N1CCCCN1CCN(c2ncccn2)CC1 | · | · | 4.9%[57.5 µM] | · | · | ·
Cc1ccc(CNC(=O)CN(c2ccc(C(C)C)cc2)S(=O)(=O)c2c(C)n[nH]c2C)cc1 | 0.0% | 83.3* | 17.1% | i | i | i
CNCCC(Oc1ccc(C(F)(F)F)cc1)c1ccccc1 (stereo not drawn) | · | 104.0*! | -31.3%[57.5 µM] | · | i | ·
COc1ccc(Nc2oc(-c3ccc(COc4ccccc4C)o3)nc2C#N)cc1 | 5.3% | -19.7 | -1.7% | i | i | i
COc1ccc(OC)c(NC(=O)Cn2ccn(-c3ccc(F)cc3)c(=O)c2=O)c1 | 0.0% | -7.7 | 89.1µM* | i | i | i
CC(NC(=O)CSc1nc(-c2cccc(Cl)c2)nc2cc(=O)[nH]n12)c1nc2ccccc2n1C (stereo not drawn) | -3.3% | 68.7* | · | i | · | i
CCOc1ccc(NS(=O)(=O)c2ccc3c(c2)NC(=O)CCS3)cc1 | -0.3% | 74.7* | -15.7% | i | i | i
O=C(NCCc1csc(-c2ccc(F)cc2)n1)c1cccc(F)c1 | -2.4% | 65.7* | -6.8% | i | i | i
O=C(Nc1ccccc1C(F)(F)F)C1CCN(c2nnc(-n3cccc3)s2)CC1 | 1.4% | -6.9 | -9.2% | i | i | i
Cc1ccc(C)c(N2CCN(C(=O)c3ccc(NC(=O)c4nsc5ccccc45)cc3)CC2)c1 | -1.7% | -17.9 | -14.9% | i | i | i
O=C(CCCn1c(=O)[nH]c2ccsc2c1=O)N1CCN(c2cccc(C(F)(F)F)c2)CC1 | 5.8% | 91.5* | -8.2% | i | i | i
Cc1cccc(C(=O)Nc2cc3nn(-c4ccc(C(C)C)cc4)nc3cc2C)c1 | 0.0% | 101.8* | 16.3% | i | i | i
N#Cc1cccc(Nc2ncc(-c3cccc4ccccc34)o2)c1 | · | · | 12.1% | · | · | ·
CCOc1ccccc1C(=O)N1CCC(c2nc3ccccc3o2)CC1 | 1.0% | 0.6 | 89.1µM* | i | i | i
O=C(N/N=C/c1ccc(O)c(O)c1)c1cc2ccccc2cc1O | · | · | 3.3%[12.6 µM] | · | · | ·
O=C1NC(=O)C(=Cc2ccc(-c3ccc(F)cc3O)o2)S1 | · | · | 24.1µM* | · | · | ·
CNCCC(Oc1ccccc1C)c1ccccc1 (stereo not drawn) | · | -13.2 | · | · | · | ·
Cc1ccc(NS(=O)(=O)c2cc3c(cc2N(C)CCN(C)C)NC(=O)CC3)cc1C | · | · | -1.5% | · | · | ·
CC1CCC2(NC1)OC1CC3C4CC=C5CC(O[C@@H]6O[C@H](CO)[C@@H](O[C@@H]7O[C@@H](C)[C@H](O)[C@@H](O)[C@H]7O)[C@H](O)[C@H]6O[C@@H]6O[C@@H](C)[C@H](O)[C@@H](O)[C@H]6O)CCC5(C)C4CCC3(C)C1C2C (stereo partly drawn) | · | · | 5.3%[12.6 µM] | · | · | ·
COc1ccc(OC)c(-n2cnc3cc(C(=O)NC4CCCC4)ccc32)c1 | -1.6% | 0.4 | 3.9% | i | i | i

Compound activity from PubChem BioAssay.
